The source made the active and inactive calls.

36 molecules from PubChem BioAssay can be followed below.

One test is described as follows: probe aLefty1 binding on compound microarray – biochemical, small-molecule microarray, 635/667 nm fluorescence, primary screen (AID 1153).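 Further: score merges spot fluorescence with signal-to-noise ratio from the scanned slide images.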 To be noted: higher = more signal.
For `CO[C@@H]1COC(=O)[C@H](C)NC(=O)[C@@H](C)COC(=O)CCC[C@H]1C`, the composite z-score stood at 0.0291.
Same read-out and setting: the value for `CC(C)c1ccc(NN2C(C(O)c3ccc4c(c3)OCO4)C=CC3C(=O)N(c4ccccc4)C(=O)C32)cc1` (stereo not drawn) was -0.0593; that for `CCOC(=O)[C@H](Cc1ccccc1)NC(=O)CCC1CC(OC(=O)NCc2ccc3c(c2)OCO3)CC2(CCCC(COC(=O)NCc3ccccc3)O2)O1` (stereo partly drawn) was -0.101.
On the same count and under the same terms, the value for `CC(C)(C)OC(=O)CC[C@]1(C(=O)NCc2ccccc2)N=C(c2ccc(OCCCO)cc2)O[C@H]1c1ccccc1` was 1.18; that for `Cc1ccc(C2CC=C(C(=O)O)CN2S(=O)(=O)c2ccc(C)cc2)cc1` (stereo not drawn) was -0.0294; that for `CC[C@@H](c1ccccc1)n1c(=O)n2n(c1=O)[C@H]1[C@H](O)[C@@H]3O[C@@H]3C(=NOCC=C(C)CCC=C(C)C)[C@H]1CC2` was -0.241.
In the case of `CC(CCC(=O)OC[C@H]1O[C@H](C#Cc2ccccc2)C=C[C@@H]1Oc1ccc(C)cc1)=NOC[C@@H](O)COCc1ccco1`, the composite z-score is -0.839.

Another test can be described thus: plasmodial surface anion channel blockers, osmotic lysis – cell-based, P. falciparum Indochina, OD700, 1 h, primary screen (AID 1154). To be noted: P. falciparum Indochina infected RBC osmotic lysis, higher = more signal, called active from +8 up or from −8 down.
Turning to `COc1ccc([Si](C)(C)[C@@H]2[C@@H](CCO)O[C@]3(C(=O)N(Cc4ccc(NC(C)=O)cc4)c4ccccc43)[C@H]2C)cc1`, the z-score is 23 (active).
The same measure, in the same setting: then `CCCCC(=C=CC[C@H](O)c1ccccc1OCCO)C[C@H](O)COCc1ccccc1`, with 12 (active).
The same measure, in the same setting: then `COC(=O)[C@H]1COC(c2ccc(OCCCO)cc2)=N1`, with 22.4 (active); and `CC(C)C[C@@H]1NC(=O)[C@H]2C[C@@H](C(=O)NCCCCCCN(C)C)[C@@H](c3cccc(OCCO)c3)N2C1=O`, with 4.3 (inactive).
Turning to `O=C1O[C@@H](c2ccccc2)[C@@H](c2ccccc2)N2[C@@H](c3ccccc3OCCO)[C@]3(C(=O)Nc4ccc(C#CCCO)cc43)[C@@H](C(=O)O)[C@H]12`, the z-score is 1.32 (inactive).
`CC(C)NC(=O)[C@@]1(C)c2ccccc2C(=O)N(Cc2cc(F)cc(C(F)(F)F)c2)[C@H]1c1ccc(CO)cc1`: the z-score was 7.03 (inactive).
For `O=C1O[C@@H](c2ccccc2)[C@@H](c2ccccc2)N2[C@@H](c3ccc(OCCO)cc3)[C@]3(C(=O)Nc4ccccc43)[C@@H](C(=O)N3CCN(c4ncccn4)CC3)[C@H]12`, the z-score was 17.4 (active).
On the same count and under the same terms, the value for `CCc1cc2c(nc1CC)CCN(CCC(C)=NOC[C@@H](O)[C@H]1O[C@@H]3OC(C)(C)O[C@@H]3[C@H]1O)C2` was 0.202 (inactive); that for `C=CC[C@@H]1C=C[C@H](ON=C(C)CCN2CCc3nc(CC)c(CC)cc3C2)[C@@H](CO)O1` was 2.65 (inactive).
On the same count and under the same terms, the value for `CN(C)CCCNC(=O)[C@@H]1c2ccccc2C(=O)N(Cc2cc(F)cc(C(F)(F)F)c2)[C@H]1c1ccc(CO)cc1` was 1.88 (inactive); that for `O=C1[C@H]2[C@H]3[C@H](O)[C@H](O)CC(=NOC[C@@H](O)COCc4ccco4)[C@H]3CC[C@H]2C(=O)N1c1cccc(Oc2ccccc2)c1` was 3.18 (inactive).
With `CS(=O)(=O)CCOC(=O)C1=CC(CCCO)=CC(c2cccs2)N(Cc2cccc(OC(F)(F)F)c2)C=C1C(=O)OCCS(C)(=O)=O` (stereo not drawn), the z-score is 6.83 (inactive).
For the molecule `CC(CCC(=O)OC[C@H]1O[C@H](C#Cc2ccccc2)C=C[C@@H]1Oc1ccc(C)cc1)=NO[C@@H](C)c1cn([C@H](CO)Cc2ccccc2)nn1`, the z-score was 10.5 (active).
Still for that read-out and setting: then `COc1ccc(O[C@H]2C=C[C@@H](c3ccccc3)O[C@@H]2COC(=O)CCC(C)=NO[C@@H](C)c2cc(-c3c(C)cc(C)cc3C)no2)cc1`, with 0.595 (inactive).
The same measure, in the same setting: then `CC(C)[C@@H](OCc1ccccc1)[C@H](C)C=NO[C@H](C)c1cn([C@H](CO)Cc2ccccc2)nn1`, with -0.146 (inactive); and `COc1cccc([C@H]2Oc3ccc(OC)cc3C(=NOC(C)CN3CCCc4nc(C)c(C)cc43)[C@@H]2O)c1` (stereo partly drawn), with 2.47 (inactive).
On to `O=C1C[C@@H](O)[C@@H](O)[C@@H]2[C@@H]3C(=O)N(C4CCCCC4)C(=O)[C@@H]3CC[C@H]12`, for which the z-score was 1.27 (inactive).
Same read-out and setting: the value for `COc1ccc([Si](C)(C)[C@H]2[C@H](CC(=O)N3CCC[C@H]3CO)O[C@@]3(C(=O)N(Cc4cccc(N5C(=O)COc6ccccc65)c4)c4ccccc43)[C@@H]2C)cc1` was 6.56 (inactive); that for `CC(C)NC(=O)[C@@]1(c2ccc([N+](=O)[O-])cc2)CC(=O)N(CC23CC4CC(CC(C4)C2)C3)[C@@H]1c1ccc(CO)cc1I` was 18.8 (active); that for `C=CCOC(=O)[C@H]1[C@@H]2C(=O)O[C@@H](c3ccccc3)[C@@H](c3ccccc3)N2[C@@H](c2ccc(OCCOC(=O)[C@H]3C[C@H]4C(=O)N5CCC[C@H]5C(=O)N4[C@H]3c3cccc(OCCO)c3)cc2)[C@]12C(=O)Nc1ccc(I)cc12` was 0.491 (inactive).
Same read-out and setting: the value for `CC(C)CN1CCc2nc(-c3ccccc3)c3c(c2CC1)CO[C@@H](C)C3` was 0.82 (inactive); that for `CC(C)OC(=O)C=C1C[C@@H](c2ccc(C#N)cc2)O[C@@H](c2ccc(C#N)cc2)O1` was 8.57 (active); that for `C=CC[C@@H]1C=C[C@H](ON=C[C@@H](OC)[C@H](C)C=CCC(=O)OC)[C@@H](CO)O1` was 0.815 (inactive).
Consider `CN1C(=O)C2C(C1=O)C1C=C(CCCO)C2C(c2ccc(CN3CCCC3)cc2)N1C` (stereo not drawn), for which the z-score is 1.51 (inactive).
On the same count and under the same terms, then `COCC(=C=CC[C@@H](O)c1ccccc1OCCO)CCO`, with 2.69 (inactive).
The same measure, in the same setting: the value for `COCCOC(=O)N1C(=O)[C@@]2(c3cc(C#CCNC(N)=O)ccc31)[C@H](c1ccc(O)cc1)N1[C@H](c3ccccc3)[C@H](c3ccccc3)OC(=O)[C@H]1[C@@H]2C(=O)N1CCCCCCC1` was 1.04 (inactive); that for `C=C(/C(=C/C[C@H](OC(=O)c1ccncc1)c1ccc(OCCO)cc1)c1cnc2ccccc2c1)C(C)C` was 18.5 (active); that for `Cc1cc2c(c(=O)o1)[C@H](O)[C@H]1O[C@H]1C2=O` was -0.228 (inactive).
For `COC(=O)[C@@H]1CC[C@H](C)[C@@H](c2ccc(C)cc2)N1C(=O)c1ccc(C=NOC[C@@H](O)COCc2ccco2)cc1`, the z-score is 5.79 (inactive).
For `CO[C@@H]1COC(=O)[C@H](C)NC(=O)[C@@H](C)COC(=O)CCC[C@H]1C`, the z-score is 5.14 (inactive).
Still for that read-out and setting: the value for `CC(C)c1ccc(NN2C(C(O)c3ccc4c(c3)OCO4)C=CC3C(=O)N(c4ccccc4)C(=O)C32)cc1` (stereo not drawn) was 1.76 (inactive); that for `CCOC(=O)[C@H](Cc1ccccc1)NC(=O)CCC1CC(OC(=O)NCc2ccc3c(c2)OCO3)CC2(CCCC(COC(=O)NCc3ccccc3)O2)O1` (stereo partly drawn) was 0.0765 (inactive).
Still for that read-out and setting: then `CC(C)(C)OC(=O)CC[C@]1(C(=O)NCc2ccccc2)N=C(c2ccc(OCCCO)cc2)O[C@H]1c1ccccc1`, with 14.6 (active); and `Cc1ccc(C2CC=C(C(=O)O)CN2S(=O)(=O)c2ccc(C)cc2)cc1` (stereo not drawn), with 1.26 (inactive); and `CC[C@@H](c1ccccc1)n1c(=O)n2n(c1=O)[C@H]1[C@H](O)[C@@H]3O[C@@H]3C(=NOCC=C(C)CCC=C(C)C)[C@H]1CC2`, with 1.27 (inactive).
Still for that read-out and setting: the value for `CC(CCC(=O)OC[C@H]1O[C@H](C#Cc2ccccc2)C=C[C@@H]1Oc1ccc(C)cc1)=NOC[C@@H](O)COCc1ccco1` was 17.7 (active).
